SMILES strings stand for the structures. Inconclusive results are not listed. The source made the active and inactive calls. Calls follow the shape of the dose curve; as a rule, active = well fitted inhibition curve with a large enough effect; inconclusive = small, poorly fitted or top-dose-only effect; inactive = no such curve, though single readings can be large or run the other way. *1 amine or outer side, *2 acyl side, *3 side chain or, on linkers, in order; H or OH if unused. Where a SMILES comes first, the peptide text is derived from it. Bridges are numbered along the chain shown (N, C = ends). [ ]: non-standard residue; d: D form. The star is where a group is joined. ξ: configuration not given here. X10 = NC1=NCCC(C(N[*:1])C(=O)[*:2])N1; ΔAla(3-NHCONH2) = NC(=O)NC=C(N)C(=O)O; ξβ3hOrn = NCCCC(N)CC(=O)*; Dap = NC[CH](N)C(=O)O
% is scaled to controls: 0 for no effect and ±100 for the full control effect; potency is read from the fitted curve at half-maximal effect.

This experiment in a line: Primary qHTS for inhibitors of nuclear receptor binding SET domain protein 2 (NSD2) in an RCH-ACV wild type WT cells (2C) (AID 1645877). Also: nearly all actives have a fitted effect of over 70% in size. Particulars: RCH-ACV (leukaemia line) NSD2 WT (2C) viability, CellTiter-Glo, 72 h; series mostly up to 44.9 µM; activity change, negative = cell killing: at the top concentration. Background: Quantitative high-throughput screening tests each substance at several concentrations.
`CN1C(=O)CC(C)(c2ccccc2)C1=O` (stereo not drawn): the “activity change, negative = cell killing” value was -8.06% (inactive).

On to `Cc1c(N)cccc1C(F)(F)F`, for which the result was inactive.

`CCOC(=O)c1ccc(O)c(O)c1`: the Potency is 13.3 µM (active).

Regarding `Fc1ccc(C(c2ccc(F)cc2)N2CCNCC2)cc1`, the “activity change, negative = cell killing” value was -11.4% (inactive).

On to `CC(=O)OCC[N+](C)(C)C`, for which the “activity change, negative = cell killing” value is -6.62% (inactive).

`NS(=O)(=O)c1ccc(N2CCCCS2(=O)=O)cc1`: the “activity change, negative = cell killing” value is 5.39% (inactive).

Regarding `Nc1ccc(C(=O)N2CC3CC(CN(Cc4ccccc4)C3)C2)cc1`, the “activity change, negative = cell killing” value was -3.73% (inactive).

Turning to `CCCCOCCOC(=O)c1cccnc1`, the “activity change, negative = cell killing” value is 2.59% (inactive).

`C[C@H](CN1CCCC1)C(=O)c1ccc(C(F)(F)F)cc1`: the Potency is 6.68 µM (active).

Regarding `CC(C)(C)c1ccc(C(=O)CCCCl)cc1`, the result was inactive.

For `CCCC(=O)Nc1ccc(O)c(C(C)=O)c1`, the “activity change, negative = cell killing” value was -22.4% (inactive).

Regarding `O=P(O)(O)OCC(O)CO` (stereo not drawn), the “activity change, negative = cell killing” value is -5.51% (inactive).

On to `O=C(O)/C=C(\CC(=O)O)C(=O)O`, for which the “activity change, negative = cell killing” value is 0.351% (inactive).

Consider `C/C(=N\O)[C@@H](C)NCC(C)(C)CN[C@H](C)/C(C)=N/O`, for which the “activity change, negative = cell killing” value was -25.5% (inactive).

For the compound `Oc1ccccc1-c1nnco1`, the compound was classed as inactive.

As for `NCCCC(N)CC(=O)NCC1NC(=O)C(CO)NC(=O)C(N)CNC(=O)C(C2CCN=C(N)N2)NC(=O)C(=CNC(N)=O)NC1=O` (stereo not drawn) (H-[Dap]S[Dap](ξβ3hOrn)[ΔAla(3-NHCONH2)][X10]; lactam 1-C; configuration not given here), the outcome was “inactive [at 0.588 µM]”.

Regarding `Cc1sccc1Br`, the “activity change, negative = cell killing” value is 7.81% (inactive).

As to `COC(=O)CCCCC(CCSS/C(CCO)=C(\C)N(C=O)Cc1cnc(C)nc1N)SC(C)=O` (stereo not drawn), the “activity change, negative = cell killing” value is -4.07% (inactive).

Regarding `O=C1CC(c2ccc(Cl)cc2)CC(=O)N1`, the outcome was inactive.

In the case of `CC(CCc1ccc2c(c1)OCO2)NN` (stereo not drawn), the outcome was inactive.

Regarding `CC1(C)S[C@@H]2[C@H](NC(=O)C(c3ccccc3)S(=O)(=O)O)C(=O)N2[C@H]1C(=O)O` (stereo partly drawn), the “activity change, negative = cell killing” value is 3.91% (inactive).

As for `CC(C)=CCNc1ncnc2c1ncn2[C@@H]1O[C@H](CO)[C@@H](O)[C@H]1O`, the Potency was 1.06 µM (active).

`O=C(O)C1CCC1`: the “activity change, negative = cell killing” value was 2.88% (inactive).

`O=C(O)Cn1c(=O)n(Cc2ccc(Br)cc2F)c(=O)c2ccc(Cl)cc21`: the “activity change, negative = cell killing” value was -8.46% (inactive).

With `C[N+]1(CC2COC(c3ccccc3)(c3ccccc3)O2)CCCCC1` (stereo not drawn), the Potency is 2.59 µM (active).

As to `CN=C(N)NC(=O)Nc1c(C)cccc1C`, the “activity change, negative = cell killing” value was 4.77% (inactive).

In the case of `O=c1[nH]c2ccccc2c(=O)n1CCCl`, the “activity change, negative = cell killing” value was 2.06% (inactive).

With `COc1ccccc1OCC1CNC(=O)O1` (stereo not drawn), the “activity change, negative = cell killing” value is 7% (inactive).

For `CO[C@@]1(NC(=O)CSC[C@@H](N)C(=O)O)C(=O)N2C(C(=O)O)=C(CSc3nnnn3C)CS[C@@H]21`, the outcome was inactive.

As for `CC(=O)[C@@]1(O)CC[C@H]2[C@@H]3C[C@H](C)C4=CC(=O)CC[C@]4(C)[C@H]3CC[C@@]21C`, the Potency was 15 µM (active).

For `CC(NN)c1ccccc1` (stereo not drawn), the “activity change, negative = cell killing” value was 7.42% [at 17.3 µM] (inactive).

In the case of `CN1CCN(N)CC1`, the “activity change, negative = cell killing” value is -1.24% (inactive).

As for `O=C1CC[C@H](C(=O)N2CCCCC2)N1`, the call was inactive.

In the case of `CC(COc1ccccc1)NN` (stereo not drawn), the “activity change, negative = cell killing” value is 1.63% (inactive).

Turning to `CCS(=O)(=O)c1ccc(OC)c(C(=O)OC)c1`, the result was inactive.

Turning to `CC(NC(CCc1ccccc1)C(=O)O)C(=O)N1C(=O)N(C)CC1C(=O)O` (stereo not drawn), the call was inactive.

`C=CCOc1cc(Cl)ccc1C(=O)NCCN(CC)CC`: the “activity change, negative = cell killing” value was -1.36% (inactive).

As to `COc1cc(C(=O)OC(COCCC(C)C)CN2CCOCC2)cc(OC)c1OC` (stereo not drawn), the outcome was inactive.
